High-throughput results: PubChem BioAssay, several laboratories
PERK inhibitor = human PERK inhibition, primary cell-based screen | inhibition, % at 5.6 µM | 220,000 compounds, 0.17% hits | Q9NZJ5 | CHO PERK-DD fusion, SEAP luminescence translation reporter;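 active means inhibition above the mean inhibition of all tested compounds plus 3 SD, set separately per screening campaign, cut at about 2.9% in these data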;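 further: PERK kinase domain activated by AP20187 dimerizer at 100 nM; 0% = DMSO with dimerizer and 100% = rapamycin at 8.4 µM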
Target sequence (Q9NZJ5 whole entry, looked up, the tested form may be a part): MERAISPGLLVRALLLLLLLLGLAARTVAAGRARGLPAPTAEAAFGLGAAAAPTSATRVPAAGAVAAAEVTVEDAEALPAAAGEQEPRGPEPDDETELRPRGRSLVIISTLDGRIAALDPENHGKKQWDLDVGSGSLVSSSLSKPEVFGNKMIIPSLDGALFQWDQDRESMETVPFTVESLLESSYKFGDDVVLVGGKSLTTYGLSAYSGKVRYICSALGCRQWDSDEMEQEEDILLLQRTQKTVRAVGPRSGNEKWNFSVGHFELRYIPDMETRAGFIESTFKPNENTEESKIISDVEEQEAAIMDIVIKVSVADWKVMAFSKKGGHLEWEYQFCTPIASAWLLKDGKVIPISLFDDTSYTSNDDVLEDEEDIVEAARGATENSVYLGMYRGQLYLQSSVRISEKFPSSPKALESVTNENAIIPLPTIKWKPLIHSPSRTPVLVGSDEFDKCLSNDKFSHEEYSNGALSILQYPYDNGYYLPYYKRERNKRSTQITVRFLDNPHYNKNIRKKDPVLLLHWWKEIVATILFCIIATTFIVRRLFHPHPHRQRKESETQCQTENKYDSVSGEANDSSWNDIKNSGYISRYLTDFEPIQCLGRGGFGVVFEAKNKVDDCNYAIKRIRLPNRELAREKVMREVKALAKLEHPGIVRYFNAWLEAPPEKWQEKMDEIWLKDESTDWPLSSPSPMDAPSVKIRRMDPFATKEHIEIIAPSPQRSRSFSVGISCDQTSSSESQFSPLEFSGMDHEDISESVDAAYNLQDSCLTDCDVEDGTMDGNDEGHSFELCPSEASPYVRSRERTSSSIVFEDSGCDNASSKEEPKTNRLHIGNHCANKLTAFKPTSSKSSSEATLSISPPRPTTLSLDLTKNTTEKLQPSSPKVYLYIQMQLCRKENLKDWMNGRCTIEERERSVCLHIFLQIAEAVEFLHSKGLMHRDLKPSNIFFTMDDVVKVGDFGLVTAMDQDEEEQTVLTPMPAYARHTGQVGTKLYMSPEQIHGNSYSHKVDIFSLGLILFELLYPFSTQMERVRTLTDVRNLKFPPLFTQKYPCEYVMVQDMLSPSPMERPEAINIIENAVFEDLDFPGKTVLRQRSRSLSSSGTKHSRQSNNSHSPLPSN
INS promoter inh = TRM-6 insulin promoter activity inhibition | 130,000 compounds, 0.9% hits | TRM-6 cells (human fetal islet line), insulin promoter-eGFP reporter, imaging; reporter expression induced with tamoxifen | inhibition, % at 2 µM | AID 1273;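 active means inhibition above the mean plus 3 SD, with well images judged a real hit on visual review, cut at about 60% in these data, passing the limit was not always enough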
Autophagy HCS = autophagy modulation, high-content screen. AID 463193. 190,000 compounds, 0.98% hits. calls only at 10 µM (by protocol). MEF GFP-LC3 puncta imaging; test concentration mostly 10 µM;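 active means percentage of spot-positive cells more than 3 SD above its plate mean, without a fluorescence outlier flag or 80% toxicity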;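 further: spot-positive cell cutoff set from DMSO-treated cells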
eIF4E-4G inh = eIF4E/eIF4G interaction inhibition in translation initiation | inhibition, % at 21.7 µM | TR-FRET eIF4E-eIF4GI(517-606) binding, 2 h | 220,000 compounds, 0.37% hits | P63073+Q04637 | AID 782;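 active means inhibition above about 30%, limit read from the data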;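 further: 0% = full FRET control wells and 100% = background wells lacking eIF4GI fragment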
Ins promoter up = MIN6 insulin promoter up-regulation. MIN6 insulin promoter-GFP reporter, high-content imaging; stronger effect = higher value. z-score at 5 µM. 190,000 compounds, 0.3% hits. AID 1625;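 active means z-score above 3 at 5 µM with at least 500 cells counted in the well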
* = called active by the depositor; i = inactive; ? = inconclusive; nt = no result shown; + = active, no number; ! = not confirmed by another sample; [ ] = dose if it differs, or a comment. Sampled rows, rich in hits. Any-hit rate of the full collection: about 2%.

SMILES	PERK inhibitor	INS promoter inh	Autophagy HCS	eIF4E-4G inh	Ins promoter up
Cc1cc(C(=O)CSc2nnnn2-c2ccc(O)cc2)c(C)n1C	1	-33	i	4	nt
Clc1ccc2c(c1)C(N1CCNCC1)Cc1ccccc1S2 (centres undefined)	-2	i	+	-1	nt
COC(=O)c1ccc2c(=O)[nH]c(CSc3nc(C)cs3)nc2c1	1	36	+	-1	-0.16
COC(=O)c1ccc(NC(=O)Cn2c(-c3nonc3N)nc3ccccc32)cc1	0	-17	i	4	1.5
CSc1nc2ccccc2cc1/C=C(\C#N)c1ccccc1	0	28	i	7	0.13
CCCCCCCCCC(=O)N/N=C/c1ccc(C)s1	1	22	i	52*[fluorescence artefact?]	1.4
O=S1(=O)C[C@@H]2N=C(N/N=C/c3ccccc3)S[C@@H]2C1	1	nt	nt	-3	-0.99
N#C/C(C(=O)NCCc1ccccc1)=C1/N=C(NC(=O)c2cccs2)c2ccccc21	1	nt	+	17	0.49
N#C/C(=C\c1ccc(N2CCOCC2)o1)c1nc2ccccc2[nH]1	0	-142	?	-10	nt
CCCOP(=O)(c1ccc(N(C)C)cc1)C(Nc1ccccc1)c1ccc(C)cc1 (centres undefined)	0	nt	nt	3	-0.06
CCC(=O)Nc1ccc(C(=O)N/N=C/c2cc(Br)c(OC)cc2OC)cc1	0	6	i	12	-0.07
O=C(Oc1c(Cl)cc(Cl)c2cccnc12)c1cccs1	0	29	i	5	nt
CSc1nc(-c2ccc(Cl)cc2Cl)[nH]c(=O)c1C#N	1	79*	i	2	0.17
CS(=O)(=O)N(CC(=O)N1CCCCC1)c1ccc2c(c1)OCO2	2	-14	i	3	1
CN(C)C(=O)COC(=O)/C=C/c1ccccc1[N+](=O)[O-]	1	60	i	2	nt
CCOc1cccc2cc(-c3nnc(NCc4ccc5c(c4)OCO5)s3)c(=O)oc12	1	nt	+	-7	0.6
O=C(NCCO)Nc1ccc2nc(-c3ccco3)c(-c3ccco3)nc2c1	0	nt	i	62*	0.61
O=C(Cc1ccccc1)NCc1n[nH]c(=S)n1-c1ccc(Br)cc1	0	-15	i	-3	0.31
CC(=O)NC(=S)Nc1ccc(NC(=O)COc2ccc(C(C)C)cc2)cc1	-1	75*	i	1	0.2
Cn1c(CCN2CCOCC2)nc2cc(NC(=O)c3cccs3)ccc21	0	8	i	-4	-0.22
COc1cc(SC)ccc1C(=O)Nc1ncc(Cl)cc1Cl	0	-42	+	7	-0.62
CC12CC3(C)CC(C)(C1)CC(C(=O)NC(=S)N1CCCC1)(C2)C3	0	-25	i	32*	nt
C[C@H]1CC[C@H]2C(=O)N3[C@H](c4ccccc4Br)[C@@H](C)CC[C@H]3C(=O)N2[C@@H]1c1ccccc1Br	0	-86	+	5	-4
CC(=O)Cc1nsc(NC(=O)c2ccc(-c3cccc(C(F)(F)F)c3)o2)n1	0	-186	+	7	-0.1
CC(C)CC(=O)Nc1ccc2ccccc2c1	3.2*!	nt	i	-4	-0.19
SMILES	PERK inhibitor	INS promoter inh	Autophagy HCS	eIF4E-4G inh	Ins promoter up
Cc1ccc(C(=O)c2oc3ccccc3c2NC(=O)c2cc(-c3ccccc3O)n[nH]2)cc1	0	0	+	1	0.08
O=C1Nc2cc3c(cc2Sc2ccccc21)OCCO3	1	90*	i	2	-0.19
O=C(O)c1ccc2c(c1)C(=O)N(c1cccc(-c3nc4ccccc4s3)c1)C2=O	1	nt	i	46*	nt
CSc1nc(-c2ccc(Cl)cc2)nn1C(=O)c1ccccc1	0	79*	i	7	-1.2
COc1ccc(C(=O)OCCc2ccc(O)cc2)cc1	-1	-19	i	8	-0.01
CNC(=O)COc1ccc(S(=O)(=O)Nc2ccc(C)cc2)cc1	1	nt	nt	-1	-0.26
Cc1ccc(-c2nnc(N)s2)cc1	0	7	i	3	0.43
CS(=O)(=O)N(Cc1ccccc1Cl)c1ccc(C(=O)NCc2ccccn2)cc1	-1	-29	i	-7	0.38
Cc1nc2c3cc(F)ccc3n(Cc3ccc(F)cc3)c2s1	0	77*	i	1	0.35
CCOc1ccc(-c2nc(=S)[nH][nH]2)cc1	3	nt	i	52*	-1.6
Cc1ccc(/C=C/C(=O)c2ccccc2O)cc1	1	nt	nt	7	0.32
COC(=O)C1=C(C)N(Cc2ccccc2)C(=O)N[C@H]1c1ccccc1	0	-133	i	1	0.48
CCCCC1=CC2=C(c3ccco3)C(=O)C(C)(OC(=O)c3ccc(OC)cc3)C(=O)C2=CN1Cc1ccc(OC)cc1 (centres undefined)	nt	nt	nt	5	-0.32
N/C(COc1cc(Cl)cc(Cl)c1)=N\O	1	nt	nt	4	0.06
CC(=O)Nc1nc(-c2ccc(Cl)cc2)ns1	1	-86	+	1	-0.01
CSC(=Nc1ccccc1)Nc1ccccc1	2.9*	nt	nt	0	0.62
CCn1c2ccccc2c2nc3cc(S(=O)(=O)N4CCOCC4)ccc3nc21	-1	nt	i	48*	0.57
Nc1nnc(Cc2ccccc2F)s1	0	nt	+	0	-0.34
Cc1cccc(-c2ncc(CN3CCCC(CO)(Cc4ccccc4C)C3)cn2)c1 (centres undefined)	2	nt	i	-3	3.1*
CC(C(=O)NC1CCCC1)N(Cc1ccc2c(c1)OCO2)C(=O)c1snc(C(N)=O)c1N (centres undefined)	0	nt	+	-5	-0.04
CCCCOC(=O)C(C)Nc1n[nH]c(=S)[nH]c1=O (centres undefined)	0	50	i	0	0.04
CCN(CC)CCNC1=NCCn2c1cc1cc(OC)ccc12	-2	-48	i	2	-0.11
Cc1cccc2cc(C#N)c(SCCN3CCCCC3)nc12	-1	-53	+	nt	nt
CCCN(CC1CC1)C(=O)CSc1nnc(-c2cc(-c3cccs3)nc3ccccc23)o1	0	12	i	-11	nt
O=C(CSc1nnc(NC(=O)Cc2ccc(F)cc2)s1)NCc1ccco1	0	92*	i	1	0
Cc1ccc(Oc2c(C(N)=O)cc([N+](=O)[O-])cc2[N+](=O)[O-])cc1	1	-15	i	40*[fluorescence artefact?]	0.58
CC(C)=C1SC(N2CCN(c3ccc(Cl)cc3)CC2)=NC1=O	0	71*	i	1	-1
C=CCn1c2ccccc2n2nc(C)c(=O)nc12	1	81*	i	3	0.14
Cc1ccc(/C=C/C(=O)Nc2sc3c(c2C#N)CCCC3)o1	1	nt	i	1	-0.22
